Screening data deposited in PubChem by National Center for Advancing Translational Sciences (NCATS).
An excerpt weighted towards active compounds, which were near 2.4% of everything screened.
D2 antagonist: D2 dopamine receptor (human) antagonism; P14416; HEK293 TREx D2 cells, calcium flux, dopamine EC80; inhibition, % at 10 µM; actives 2% (n = 340,000); AID 485344; in the data active = inhibition above about 30%; inactive = below that, where a call was filed; note: 0% is about no effect
Target sequence (P14416 whole entry, looked up): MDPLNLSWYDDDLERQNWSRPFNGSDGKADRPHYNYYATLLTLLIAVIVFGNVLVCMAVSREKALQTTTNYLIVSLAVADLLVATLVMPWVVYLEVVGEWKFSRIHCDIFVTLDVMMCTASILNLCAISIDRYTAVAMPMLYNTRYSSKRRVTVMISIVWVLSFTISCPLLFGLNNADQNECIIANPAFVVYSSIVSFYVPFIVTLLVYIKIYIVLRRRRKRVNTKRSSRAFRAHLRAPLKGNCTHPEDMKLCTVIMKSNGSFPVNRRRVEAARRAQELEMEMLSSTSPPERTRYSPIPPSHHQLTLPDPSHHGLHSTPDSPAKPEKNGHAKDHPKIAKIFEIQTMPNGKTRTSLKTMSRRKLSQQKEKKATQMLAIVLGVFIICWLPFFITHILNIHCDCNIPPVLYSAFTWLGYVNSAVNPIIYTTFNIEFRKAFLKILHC
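Tetracycline-induced HEK293 T-REx cells expressing D2 force-coupled to calcium signalling were dye-loaded, exposed to compound for 180 s, then challenged with an EC80 of dopamine; calcium flux was followed kinetically for a further 180 s.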
D2 PAM-1: potentiates the human D2 dopamine receptor allosterically; P14416; DiscoveRx D2 beta-arrestin cells, luminescence, 90 min; 100% = 57 uM dopamine signal; potentiation, % (test concentration not listed); actives 0.23% (n = 360,000); in the data active = potentiation above about 50%
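PathHunter beta-arrestin assay in DiscoveRx D2 cells. Compounds were added with an EC20 of dopamine (50 nM final) for 90 min at 37 deg C. Luminescence was read 1 h after detection reagent, with 57 uM dopamine as the EC100 control.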
D2 ag-1: human D2 receptor agonism in beta-arrestin assay; P14416; DiscoveRx PathHunter D2 beta-arrestin, luminescence, 90 min; 100% = 57 uM dopamine signal; activation, % (test concentration not listed); actives 0.084% (n = 360,000); in the data active = activation above about 40%
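DiscoveRx PathHunter D2 beta-arrestin cells (2,100/well) attached overnight, then compound-stimulated 90 min at 37 C in HBSS/10 mM HEPES/0.1% Tween-20 buffer; beta-galactosidase complementation read by luminescence after 1 h at ambient temperature. Dopamine 57 uM final (EC100) as control.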
D2 ag-2: agonists of human D2 dopamine receptor; P14416; HEK293 T-REx D2 cells, calcium flux agonist mode; activation, % at 2 µM; actives 0.53% (n = 340,000); AID 485358;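 active = activation over 3 SD above normal in the single-dose calcium agonist read, cut at about 30% in these data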; note: 0% is about no effect
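Calcium-flux readout, 1 cycle/sec over 180 s following compound pin transfer, in inducible HEK293 Trex D2 cells (force-coupled); dopamine controls included. Positive calcium responses during this window marked compounds as potential agonists.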
D2 PAM-2: positively modulates the human D2 dopamine receptor allosterically. P14416. actives 0.34% (n = 340,000). AID 485347. HEK293 T-REx D2, calcium flux, EC20 dopamine potentiation. potentiation, % at 10 µM;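 active = potentiation over 3 SD above the plate norm, cut at about 30% in these data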; note: 0% is about no effect
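Potentiation of an EC20 dopamine calcium response measured kinetically over 180 s, after a preceding 180 s compound-only read flagging agonists. Cells: inducible Hek293 Trex D2 line, 4000/well, cultured overnight at 30 C before dye loading.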
Numbers without * were called inactive; ? = inconclusive; . = no result given.

SMILES	D2 antagonist	D2 PAM-1	D2 ag-1	D2 ag-2	D2 PAM-2
COC(=O)c1ccc2c(C)c(C(C)(C)O)[nH]c2c1	45*	3	3	0	-9
Cc1ccc(OCc2nnc(SCC(=O)N3c4ccccc4Sc4ccc(Cl)cc43)o2)cc1	-7	50*	15	2	-7
Cn1c(-c2ccc(CN3CCCCC3)o2)nc2ccccc21	34*	-42	-5	0	-21
CCCCN(CCCC)CCNC(=O)c1cn(CC)c2ccc(S(=O)(=O)N3CCCC3)cc2c1=O	2	-7	3	-1	2
CC(=O)c1c(O)c2ccccc2n(C)c1=O	10	0	-4	-2	-5
CCCCCCc1c(C)c2c(cc(C)c3c(C)c(C)oc32)oc1=O	.	.	.	-1	5
Cc1ccc(O)c(NC(=O)C2CC(c3cccc(Br)c3)=NO2)c1 (stereo not given)	11	7	2	-1	1
O=C(c1ccccc1)c1c2c(cc3sc4ccccc4[n+]13)-c1cccc3cccc-2c13	44*	8	5	60*	-21
C/C=C\C(=O)Nc1cccc(C2=NOC3(C2)C[C@@H](C(N)=O)N(C(=O)C2(C)CC2)C3)c1 (stereo not given in full)	34*	-7	-2	-1	11
COc1ccc(CCNC(=O)CCC(=O)c2cccs2)cc1OC	44*	-4	-4	27	-9
CCn1nnnc1-c1ccc(OC)c(S(=O)(=O)NCc2ccccc2)c1	33*	4	-3	0	1
Cc1ccc(S(=O)(=O)N2C[C@]3(O)C[C@@H]4C(=O)N(c5ccccc5)C(=O)[C@@H]4C[C@]3(OC(=O)NCC3CCCCC3)C2)cc1	.	-3	-9	.	.
Cc1ccc(N=C(NOC(=O)c2ccccc2)c2nonc2N)c(C)c1	-19	95*	11	0	-1
CCCCOc1ccc(NC(=O)CCSc2nccn2C)cc1	-4	-12	0	-1	3
CC(C)Oc1ccc(CNC(=O)c2ccc3nc(C(C)C)oc3c2)cc1	.	.	.	-1	8
Cn1nc(C(F)(F)F)c2cc(C(=O)Nc3ccc(Cl)cc3)sc21	64*	-37	2	1	-25
N#CC[C@H](Cc1ccccc1)N1CCN(Cc2ccccc2)CCC1=O	11	-4	0	1	0
CC(=O)N1CCC(N(Cc2ccco2)C(=O)Nc2ccc(Br)cc2F)CC1	.	.	.	1	-7
CCOC(=O)c1c(NC(=O)c2cc(=O)c3ccc(C)cc3o2)sc(C)c1C	.	.	.	0	-6
COC1=CC(=O)OC(c2ccco2)C1 (stereo not given)	.	-4	0	.	.
COC(=O)CSc1nc2sc3c(c2c(=O)n1-c1ccccc1C)CC(C)(C)OC3	.	.	.	5	10
O=C(CSc1nc2[nH]c(=O)cc(O)c2s1)NCCc1ccccc1	0	-14	2	0	17
CC(=O)Nc1cccc(NC(=O)CSc2cn(CC(=O)N3CCCCCC3)c3ccccc23)c1	.	.	.	0	-5
COC(=O)C1=CN(CC2CCCO2)C=C(C(=O)OC)C1c1cccc(O)c1 (stereo not given)	-14	-11	-4	1	12
C=C[C@H]1CN2CC[C@H]1C[C@H]2[C@H](O)c1ccnc2ccc(OC)cc12	1	-14	1	-1	-9
SMILES	D2 antagonist	D2 PAM-1	D2 ag-1	D2 ag-2	D2 PAM-2
CCOc1cc(-c2c(C)c(C)nc(N)c2C#N)ccc1O	8	9	?	13	-23
CCCn1c(=O)sc2cc(NC(=O)c3ccc(OC)c(Br)c3)ccc21	.	.	.	0	2
C/C(Cn1nnc([N+](=O)[O-])n1)=N\NC(=O)c1ccccc1	-7	59*	7	1	2
Cc1ccc(NC2=Nc3ccccc3CC2)cc1	61*	-56	-5	1	-27
CCc1ccccc1NC(=O)CNC(=O)CCC(=O)c1cc(C)sc1C	.	-9	-1	.	.
Cc1ccc2c(c1Br)/C(=N/N1C(=O)c3ccccc3C1=O)C(=O)N2	16	-52	-18	1	25
CCc1cccc(CC)c1-n1c(-c2cccnc2)n[nH]c1=S	66*	-8	0	0	-9
CCN(CC)CCN(C(=O)c1ccc2c(c1)CCCC2)c1nc2ccc(F)cc2s1	17	-18	2	-1	-16
Cc1cccc(NC2=C/C(=N/S(=O)(=O)c3cccs3)c3ccccc3C2=O)c1	-10	96*	?	-1	6
Cc1nonc1NC(=O)CSc1nc(C2CCCCC2)nc2ccccc12	54*	-14	-4	-1	2
Clc1ccc(OCCCN2CCCCC2)c(Br)c1	38*	-46	2	1	-21
CC1CCN(CCOCCOc2ccc(Br)cc2Cl)CC1	.	-38	-3	.	.
CC(Cc1ccccc1)C(=O)NCc1ccncc1 (stereo not given)	-25	-19	-1	1	2
COc1ccc(OCc2cc(C(=O)N[C@H]3CCCCNC3=O)no2)c(Cl)c1	16	21	-1	0	-3
COCCNCC1C(Oc2ccc(Cl)cc2)C(=O)N1c1ccccc1C (stereo not given)	50*	-23	1	1	-34
Cc1ccc(C(=O)Nc2ccccn2)cc1S(=O)(=O)N1CCOCC1	35*	-12	2	0	0
CC12CCC(=O)N1c1ccccc1C(=O)N2c1ccccc1 (stereo not given)	-21	-16	1	1	34*
CCCSc1ncc(Cl)c(C(=O)Nc2ccc(S(=O)(=O)N3CCCCC3C)cc2)n1 (stereo not given)	.	.	.	.	-4
CCOc1ccc(N/C=C/C(=O)c2ccc(OC)cc2)cc1	2	-3	-2	0	1
Cc1ccccc1N(CC(N)=O)S(C)(=O)=O	-1	-13	1	1	4
Cc1ccc(CNC(=O)c2nn(C)c(C)c2[N+](=O)[O-])cc1	17	-13	-5	0	-8
CC1CCCN(CCCOc2ccc(Br)cc2Cl)C1 (stereo not given)	36*	-11	-6	0	-22
O=C(Nc1cc(-c2ccc(F)c(F)c2)no1)c1ccccc1F	.	.	.	-2	0
COCC(=O)N/N=C/c1c(C)[nH]n(-c2ccccc2)c1=O	4	-10	-4	0	33*
